Compound activity (PubChem BioAssay)
UCHL1 inh: inhibitors of human UCHL1 deubiquitinase; Ubiquitin carboxyl-terminal hydrolase isozyme L1 (Homo sapiens), P09936; inhibition, % at 20 µM; purified UCHL1, Ub-rhodamine cleavage fluorescence; 47,000 tested, 0.2% active; AID 1645859, 2021
Target sequence (P09936 whole entry, looked up): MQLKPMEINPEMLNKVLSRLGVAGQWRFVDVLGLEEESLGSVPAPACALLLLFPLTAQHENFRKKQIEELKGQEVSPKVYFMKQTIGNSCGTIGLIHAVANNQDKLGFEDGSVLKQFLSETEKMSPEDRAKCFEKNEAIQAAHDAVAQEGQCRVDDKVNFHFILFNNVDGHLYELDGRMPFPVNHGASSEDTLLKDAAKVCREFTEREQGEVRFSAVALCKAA
USP10 block: inhibitors of human USP10 deubiquitinase. Ubiquitin carboxyl-terminal hydrolase 10 (Homo sapiens), Q14694. purified USP10, Ub-rhodamine fluorescence, 60 min. inhibition, % at 20 µM. 47,000 tested, 1.1% active. AID 1645856, 2021
USP8 block: inhibitors of human USP8 deubiquitinase; Ubiquitin carboxyl-terminal hydrolase 8 (Homo sapiens), P40818; 47,000 tested, 4.2% active; inhibition, % at 20 µM; purified USP8, Ub-rhodamine cleavage fluorescence, 30 min
USP7 block: inhibitors of human USP7 deubiquitinase | inhibition, % at 20 µM | 47,000 tested, 0.3% active | AID 1645854, 2021 | purified USP7, Ub-rhodamine cleavage fluorescence | Ubiquitin carboxyl-terminal hydrolase 7 (Homo sapiens), Q93009
An asterisk follows results filed as active. Most compounds without a hit are left out; they make up all but 4.6% or so of the library. Rule as the data show it: active = inhibition above about 30%; inactive = the rest.

SMILES	UCHL1 inh	USP10 block	USP8 block	USP7 block
Cc1cccc(C(=O)NC(NC(=O)c2cccc(C)c2)c2ccccc2F)c1	4	11	57*	14
Cc1ccc2nc(-c3cccc(NC(=O)C(C)C)c3)[nH]c2c1	5	1	65*	7
Cc1c(CC(=O)N2CCN(c3ccccc3)CC2)c(=O)oc2c(C)c(O)ccc12	3	13	31*	7
COc1cc(OC)c2c(=O)cc(-c3ccccc3)oc2c1OC	7	3	6	3
Cc1nc2c(c(=O)n1CC(=O)Nc1ccccc1)CCN(Cc1ccccc1)C2	5	-2	-35	3
Cc1cccc(OCC(O)CNc2nc(C)cc(C)n2)c1 (stereo not drawn)	0	1	4	1
COc1ccc(-c2c(C)nc3c(-c4ccsc4)cnn3c2N)cc1	0	3	32*	2
Cc1cccc(NC(=O)CSc2nnc(-c3n[nH]c4c3CCC4)n2N)c1C	-1	20	51*	9
O=C1CC(c2ccc(Cl)cc2)Cc2nc(N3CCc4ccccc43)ncc21 (stereo not drawn)	-2	1	-18	-2
COc1ccc(CCC(=O)N2CCC3(CC2)NCCc2[nH]cnc23)cc1	-3	-5	12	0
COc1ccc(-c2csc3ncn(CC(C)=O)c(=O)c23)cc1	-3	-4	-17	-5
O=C(Cn1c(=O)n(-c2ccccc2)c(=O)c2ccc(C(=O)NCc3ccc4c(c3)OCO4)cc21)NCCC1=CCCCC1	3	32*	75*	10
COc1ccc(CCn2c(=O)[nH]c3cc(C(=O)NCc4ccco4)ccc3c2=O)cc1OC	4	24	42*	7
Cc1ccc2nc3c(cc2c1)CN(Cc1ccccc1F)C(=O)O3	-1	2	24	5
C=C1Nc2ccccc2C(=O)N1c1ccc(F)c(NC(=O)c2cccc(F)c2)c1	-1	1	-5	-2
Cn1nc(C(=O)N2CCOCC2)c2c1CN(Cc1ccco1)CC2	-1	-2	-1	-2
Cc1ccc(-c2cc(CC3(C(=O)N(C)C)CCCN(C(=O)C4CCCC4)C3)on2)cc1 (stereo not drawn)	3	-1	4	0
O=C(/C=C/C=C/C=C/C1CCCCC1)NC1=C[C@@](O)(/C=C/C=C/C=C/C(=O)NC2=C(O)CCC2=O)[C@@H]2O[C@@H]2C1=O	47*	-5	-24	45*
CNC(=O)c1c2n(c3ncccc13)CCN(C(=O)c1ccc(F)cc1)C2	1	3	9	3
O=C(Nc1ccccc1Cc1ccccc1)c1nc2n(n1)-c1ccccc1S(=O)(=O)N2	4	46*	59*	17
O=C(Nc1ccc(N2CCCCC2)cc1)c1cccc(N2C(=O)CCS2(=O)=O)c1	4	3	43*	-6
Cc1ccc(F)cc1NC(=O)Cc1nnc(-c2ccc3ncccc3c2)o1	0	-9	56*	5
CNc1nc(C2CCCN(C(=O)c3cc(C4CC4)on3)C2)nc2c1CCN(C)C2 (stereo not drawn)	-1	-3	36*	-10
Cc1nc(C2CCCN2C(=O)c2ccccn2)nc2c1CC(=O)N2CCc1ccccc1F (stereo not drawn)	-4	-7	61*	-13
O=C(COC(=O)c1cc2ccccc2cc1O)NCCc1ccccc1	1	15	42*	8
SMILES	UCHL1 inh	USP10 block	USP8 block	USP7 block
Cc1ccnc(NC(=O)c2ccn(COc3ccc(Cl)cc3)n2)c1	5	3	31*	7
Cc1ccc(-c2ncc(C(=O)Nc3c(F)cccc3F)c(-c3ccncc3)n2)cc1	-14	-3	61*	-18
COc1ccc(C(=O)Nc2ccc3c(c2)N(C(C)=O)CCC3)c(OC)c1	-1	-1	6	0
Cc1cccc(C(C)C)c1NC(=O)COC(=O)c1cc2ccccc2oc1=O	0	0	-3	-1
COc1cccc(NC(=O)c2oc3ccccc3c2NC(=O)COc2cccc(OC)c2)c1	0	35*	-9	3
COc1ccc(C(=O)C2CC(=O)Nc3c2c(C)nn3-c2ccc(Br)cc2)cc1 (stereo not drawn)	3	20	30*	8
O=C(Cc1ccccc1C(=O)O)Nc1cccc2ccccc12	-6	-6	71*	-13
Cc1noc(-c2ccccc2NC(=O)c2ccc(Cl)c(Cl)c2)n1	2	6	10	4
O=C(NCCc1ccccc1)c1ccc2c(=O)n(CCC3=CCCCC3)c(=O)[nH]c2c1	1	24	0	5
Cc1ccc(S(=O)(=O)Nc2cccc(Cl)c2)cc1NC(=O)CCC(=O)c1ccc(Cl)cc1	3	34*	7	-20
N#Cc1ccc(NC(=O)Nc2cccn(Cc3ccc(F)cc3)c2=O)cc1	10	37*	95*	-5
CC(C)CCCCCCCCCCCC(=O)O	4	30*	8	-18
CCOc1ccccc1-n1cc(C(=O)c2cc(F)ccc2O)cc(C#N)c1=O	-41	-4	-49	-42
CCOc1ccc(NC(=O)c2ccc(F)c(S(=O)(=O)N3CCN(c4ccccn4)CC3)c2)cc1	0	9	0	3
Cc1nn(-c2ccc(F)cc2)c(C)c1S(=O)(=O)N1CCC(C)CC1	5	5	-4	5
Cc1ccc2c(c1)-c1c(c(C(=O)N3CCN(c4ccccc4)CC3)nn1C)CS2	-9	-12	-239	-8
Cc1nn(-c2ccc(F)cc2)c(C)c1S(=O)(=O)N1CCN(c2ccccn2)CC1	6	5	-2	36*
O=C(COC(=O)CCc1nc2ccccc2[nH]c1=O)Nc1ccc([N+](=O)[O-])cc1	4	-6	81*	-6
O=c1c2ccccc2c2ccccc2c(=O)n1-c1ccc2c(c1)OCO2	3	2	13	-3
CCOc1ccc(-n2ccnc2SCC(=O)NCc2ccc(F)cc2)cc1	-3	1	-130	-3
COC(=O)c1ccc2c(=O)n(CCCCCC(=O)NCCC3=CCCCC3)c(=O)[nH]c2c1	1	25	22	13
O=C(CCc1cccnc1)N1CCC2(CCN(CCCc3ccccc3)C2)C1 (stereo not drawn)	0	-6	-23	2
CC(C)=CCc1c(O)cc2c(c1C)OC(=O)c1c(C)c(Cl)c(O)c(CO)c1O2	5	48*	10	15
COc1ccc(NC(=O)[C@@H]2CCCN2C2=NS(=O)(=O)c3ccccc32)cn1	-156	-7	-140	-201
COc1cc(O)c2c(=O)cc(C)oc2c1CC=C(C)C	5	10	7	4
Cc1ccc(NC(=O)Cn2cncc(-c3nc(-c4ccccc4)cs3)c2=O)cc1F	1	33*	41*	14
